According to PubChem BioAssay AID1159580 (chemical genetic matrix, 2015):
Where “and” joins values, the source holds several entries; their conditions need not be identical. Equal values may be shown once. About 2,000 (36%) of roughly 5,500 compounds were called active. About 18% were inconclusive and are not listed. Cut-off read from the data, not from the text of the source: active = normalized growth mostly below about 0.91 (no sharp cut-off); inconclusive = no clear call, values can overlap the other calls; inactive = mostly above about 0.92. The list shows a part of the results.

Test: chemical genetic growth profiling, strain panel (AID 1159580);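 note: tested at 20 µM; growth read once vehicle control cultures reached saturation at 30 °C; 1 = growth at the plate median or of vehicle wells; lower values mean less growth of the strain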
Details: S. cerevisiae deletion strains, growth OD

Measured: normalized growth

OCc1ccccc1O[C@@H]1O[C@H](CO)[C@@H](O)[C@H](O)[C@H]1O
inactive: locus YAL013W, strain DEP1, active compounds read low 0.994 | locus YAL021C, strain ccr4, active compounds read low 0.98 | locus YAL026C, strain drs2, active compounds read low 0.99 | locus YAL030W, strain snc1, active compounds read low 0.964 | locus YBL061C, strain skt5, active compounds read low 0.983 | locus YBR009C, strain hhf1, active compounds read low 0.977 | locus YBR021W, strain FUR4, active compounds read low 1.04 | locus YBR023C, strain chs3, active compounds read low 0.99 | locus YBR171W, strain sec66, active compounds read low 0.98 | locus YBR229C, strain ROT2, active compounds read low 0.95 | locus YBR231C, strain swc5, active compounds read low 0.983 | locus YBR279W, strain paf1, active compounds read low 0.983 | locus YCL011C, strain gbp2, active compounds read low 0.98 | locus YCL016C, strain dcc1, active compounds read low 0.991 | locus YCL029C, strain bik1, active compounds read low 0.994 | locus YCL069W, strain vba3, active compounds read low 1 | locus YCR088W, strain abp1, active compounds read low 0.98 | locus YDL005C, strain med2, active compounds read low 0.989 | locus YDL035C, strain GPR1, active compounds read low 1 | locus YDL040C, strain nat1, active compounds read low 0.994 | locus YDL074C, strain BRE1, active compounds read low 0.966 | locus YDL101C, strain DUN1, active compounds read low 0.976 | locus YDL134C, strain PPH21, active compounds read low 0.987 | locus YDL185W, strain tfp1, active compounds read low 0.983 | locus YDL192W, strain arf1, active compounds read low 0.994 | locus YDR001C, strain nth1, active compounds read low 0.984 | locus YDR069C, strain doa4, active compounds read low 0.987 | locus YDR101C, strain arx1, active compounds read low 0.946 | locus YDR137W, strain rgp1, active compounds read low 1.02 | locus YDR150W, strain NUM1, active compounds read low 0.98 | locus YDR159W, strain sac3, active compounds read low 0.944 | locus YDR162C, strain NBP2, active compounds read low 0.997 | locus YDR195W, strain ref2 0.962 | locus YDR297W, strain sur2, active compounds read low 1 | locus YDR318W, strain mcm21, active compounds read low 0.999 | locus YDR334W, strain swr1, active compounds read low 0.925 | locus YDR335W, strain msn5, active compounds read low 0.989 | locus YDR388W, active compounds read low 0.996 | locus YDR392W, strain spt3, active compounds read low 0.984 | locus YDR502C, strain sam2, active compounds read low 0.987 | locus YEL003W, strain gim4, active compounds read low 0.984 | locus YEL037C, strain rad23, active compounds read low 0.984 | locus YEL061C, strain CIN8 (second series), active compounds read low 0.972 | locus YEL061C, strain CIN8, active compounds read low 0.978 | locus YER015W, strain faa2, active compounds read low 0.998 | locus YER016W, strain bim1, active compounds read low 0.992 | locus YER110C, active compounds read low 0.994 | locus YER111C, strain swi4, active compounds read low 1.01 | locus YER155C, strain BEM2 (second series), active compounds read low 0.998 | locus YER155C, strain BEM2, active compounds read low 0.996 | locus YER167W, strain BCK2, active compounds read low 0.99 | locus YFR010W, strain ubp6, active compounds read low 0.998 | locus YGL078C, strain dbp3, active compounds read low 0.988 | locus YGL086W, strain mad1, active compounds read low 0.97 | locus YGL167C, strain pmr1, active compounds read low 1 | locus YGL173C, strain kem1, active compounds read low 0.995 | locus YGL227W, strain vid30, active compounds read low 0.965 | locus YGL240W, strain doc1, active compounds read low 0.996 | locus YGL248W, strain PDE1, active compounds read low 0.979 | locus YGL253W, strain hxk2, active compounds read low 0.987 | locus YGR078C, strain PAC10, active compounds read low 0.97 | locus YGR135W, strain pre9, active compounds read low 1.07 | locus YGR229C, strain SMI1, active compounds read low 1.01 | locus YGR252W, strain gcn5, active compounds read low 1.08 | locus YHR013C, strain ard1, active compounds read low 1.04 | locus YHR027C, strain rpn1, active compounds read low 0.959 | locus YHR030C, strain SLT2, active compounds read low 0.992 and 0.993 | locus YHR079C, strain IRE1 (second series), active compounds read low 0.983 | locus YHR079C, strain IRE1, active compounds read low 1.03 | locus YHR094C, strain hxt1, active compounds read low 1 | locus YHR129C, strain ARP1, active compounds read low 0.991 | locus YHR142W, strain chs7, active compounds read low 0.984 | locus YHR200W, strain rpn10, active compounds read low 0.987 | locus YIL066C, strain RNR3, active compounds read low 0.967 | locus YIL073C, strain SPO22, active compounds read low 1.02 | locus YIL125W, strain kgd1, active compounds read low 0.989 | locus YIR030C, strain dcg1, active compounds read low 0.997 | locus YJL092W, strain hpr5, active compounds read low 0.997 | locus YJL095W, strain BCK1 (second series), active compounds read low 0.987 | locus YJL095W, strain BCK1, active compounds read low 0.978 and 1.01 | locus YJL115W, strain asf1, active compounds read low 0.992 | locus YJL129C, strain trk1, active compounds read low 0.967 | locus YJL134W, strain LCB3, active compounds read low 0.991 | locus YJL154C, strain vps35, active compounds read low 0.991 | locus YJL164C, strain tpk1, active compounds read low 0.993 | locus YJL166W, strain qcr8, active compounds read low 1.01 | locus YJL168C, strain set2, active compounds read low 0.986 | locus YJL187C, strain SWE1 (second series), active compounds read low 0.952 | locus YJL187C, strain SWE1, active compounds read low 0.997 | locus YJR043C, strain POL32, active compounds read low 0.994
